Screen size: about 1,100 compounds; about 760 (69%) were called active. No rule for the calls is given here. The set was probably picked from earlier hits. The list shows a part of the results.
Assay: M. tuberculosis growth inhibition, HTS (AID 1259417);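 also: bacteria grown with compound for 5 days at 37 °C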
Settings: stronger effect = higher value, concentration not given here
[1] = M. tuberculosis DsRed fluorescence growth inhibition
[2] = M. tuberculosis growth inhibition

Compound | inhibition [1] | inhibition [2]
CC1CCCN(CCC(=O)c2ccc(Br)cc2)C1 (centres undefined) | 72.2% (active) | 84.5%
Cc1c(OC(=O)c2ccccc2Cl)ccc2c1CCCC2 | 7.92% (inactive) | 16.4%
CCCCCCc1cc2cc(C(=O)NC)c(=N)oc2cc1O | -2.33% (inactive) | -16.9%
O=C(Oc1ccccc1)c1cccc2cccnc12 | 99.7% (active) | 101%
CC(C(=O)Oc1cccc2cccnc12)N1C(=O)C2C3C=CC(C4CC34)C2C1=O (centres undefined) | 100% (active) | 101%
Cc1cc(C)n(-c2nc(NC(C)C)nc(NC(C)C)n2)n1 | 43.1% (active) | 41.4%
Cc1ccc2c(C)nc(Nc3nc(CSc4nc5ccccc5s4)cc(=O)[nH]3)nc2c1 | -4.65% (inactive) | -12.8%
O=C(OCC#CCSc1nnc(-c2ccc(Br)cc2)o1)c1cccs1 | 33.6% (active) | 31.6%
Cc1ccc(-c2ccc(C=CC(=O)c3ccco3)o2)cc1 | 9.38% (inactive) | 20.8%
COCCCNC(=O)c1c(NC(=O)c2ccccc2OC)sc2c1CCCC2 | 2.12% (inactive) | -22.4%
Cc1cc(Cl)cc2sc(N(CCCn3ccnc3)C(=O)c3ccco3)nc12 | 97.5% (active) | 98.4%
CC(C)(C)c1ccc(C(=O)Nc2cccc(NC(=O)c3cccs3)c2)cc1 | 0.571% (inactive) | 22.7%
CCOC(=O)C=CC(=O)Nc1sc2c(c1C(=O)OC)CCC2 | 10.6% (active) | 29.7%
O=S(=O)(Nc1cc(Br)c(O)c2ccccc12)c1ccc(F)cc1 | 3.24% (inactive) | -11.2%
O=C(CSc1n[nH]c(-c2ccc(Cl)cc2)n1)Nc1ccc(F)c(Cl)c1 | -0.872% (inactive) | -10.5%
Cc1cc(N2CCCCC2)nc2ccc(NC(=O)c3ccc(Br)o3)cc12 | 0.712% (inactive) | -27.2%
COc1c(N2CCNC(C)C2)c(F)cc2c(=O)c(C(=O)O)cn(C3CC3)c12 (centres undefined) | 99.5% (active) | 101%
COC(=O)COc1ccc(NC(=O)COc2ccc(C(C)(C)C)cc2)cc1 | 98.8% (active) | 99.4%
Cc1ccc(NC(=O)c2ccc(OCC(=O)OC3CCCCC3)cc2)cc1 | 53.4% (active) | 78.1%
COC(=O)c1ccc(CSc2nnc(-c3ccncc3)o2)o1 | 14.3% (active) | 39.6%
CCOC(=O)COc1ccc2c3c(c(=O)oc2c1)CCCCC3 | 42.8% (active) | 74.2%
COc1cccc(C(=O)NC(=S)Nc2ccc(N3CCN(C(=O)c4cccs4)CC3)c(Cl)c2)c1 | 62% (active) | 11.5%
O=C(OCC#CCSc1nnc(-c2ccccc2)o1)c1ccco1 | 44% (active) | 10.3%
CC12CC3CC(C)(C1)CC(CNCc1ccccc1O)(C3)C2 | 98.9% (active) | 99.3%
N#Cc1ccc(NC(=O)CSc2ccc(Br)cc2)cc1 | 8.52% (active) | 46.8%
CCOC(=O)CNC(=O)CSc1nc(-c2ccccc2)ns1 | 85.8% (active) | 65.5%
CCOC(=O)COc1ccc2c(C#N)c3ccccn3c2c1 | -0.849% (inactive) | 22.1%

Source: PubChem BioAssay AID1259417 (TB Discovery Research, Infectious Disease Research Institute, 2018)
